The target in test [1] is Parathyroid hormone/parathyroid hormone-related peptide receptor (Homo sapiens) (UniProt Q03431). Briefly: qHTS for PTHR1 Agonists: Optimization Screen against the NCGC LOPAC library (AID 1347079).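 Note: GloSensor cAMP luminescence in HEK-293 GP2 cells expressing human PTHR1 with IBMX.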 In a few lines: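 Compounds were tested across a qHTS titration. PTHR1-expressing GP2 cells report cAMP rises via GloSensor luminescence after 1 hr compound exposure at 37C with IBMX present.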
Sequence of Parathyroid hormone/parathyroid hormone-related peptide receptor (Homo sapiens) (Q03431 whole entry, looked up): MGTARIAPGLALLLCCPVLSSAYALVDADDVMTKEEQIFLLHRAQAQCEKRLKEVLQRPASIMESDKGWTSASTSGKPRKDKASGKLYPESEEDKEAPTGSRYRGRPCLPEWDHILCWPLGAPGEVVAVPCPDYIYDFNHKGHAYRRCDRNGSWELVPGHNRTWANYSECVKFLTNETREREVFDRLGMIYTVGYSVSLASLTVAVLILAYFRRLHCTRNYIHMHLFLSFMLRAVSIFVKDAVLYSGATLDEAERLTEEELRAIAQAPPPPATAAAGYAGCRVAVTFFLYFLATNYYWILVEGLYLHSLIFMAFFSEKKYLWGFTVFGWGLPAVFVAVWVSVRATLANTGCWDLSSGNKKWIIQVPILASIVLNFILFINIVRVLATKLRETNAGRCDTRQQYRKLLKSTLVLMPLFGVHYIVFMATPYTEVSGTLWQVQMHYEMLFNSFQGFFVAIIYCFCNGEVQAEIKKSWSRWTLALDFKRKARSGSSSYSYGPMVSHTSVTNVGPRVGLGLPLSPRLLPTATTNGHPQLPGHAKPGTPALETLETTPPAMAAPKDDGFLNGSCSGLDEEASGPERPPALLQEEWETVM

A short description of test [2]: qHTS of pediatric cancer cell lines to identify multiple opportunities for drug repurposing: Primary screen for TC32 cells (AID 1347089). Note: nearly all actives have a fitted effect of over 60% in size. In a few lines: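 In the primary qHTS, MIPE compounds were tested at 11 concentrations (0.78 nM to 46 µM) and NPC compounds at 8 (0.59 nM to 46 µM) on TC32 cells for 48 h. CellTiter-Glo luminescence gave viability.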
A general note: In qHTS, concentration-response curves come from the screen itself.

A short description of test [3]: qHTS of pediatric cancer cell lines to identify multiple opportunities for drug repurposing: Primary screen for DAOY cells (AID 1347090). Note: series mostly up to about 46 µM; nearly all actives have a fitted effect of over 55% in size. In a few lines: (§1)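 Eight- or eleven-point concentration series, 48 h treatment at 37 degrees C in growth media; readout CellTiter-Glo luminescence. Potency and efficacy were taken from the concentration-response curves.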
Test [4] is described as follows: qHTS of pediatric cancer cell lines to identify multiple opportunities for drug repurposing: Primary screen for SK-N-MC cells (AID 1347093). Note: potency is the fitted concentration of half-maximal effect. In a few lines: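 Metabolically active cells were quantified by ATP-dependent luminescence (CellTiter-Glo, 15 min at room temperature) following 48 h treatment. Cells had been plated at 500-1,000 per well and settled for 5 h beforehand.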

Test [5] can be described thus: qHTS of pediatric cancer cell lines to identify multiple opportunities for drug repurposing: Primary screen for BT-37 cells (AID 1347094). Note: series mostly up to about 57 µM. Put shortly:
(§2)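 500-1,000 cells/well; 5 h pre-incubation 37 °C/5% CO2; compound pinned; 48 h; CellTiter-Glo, 15 min RT; luminescence. MIPE 11-pt from 0.78 nM, NPC 8-pt from 0.59 nM final. Bortezomib 2.3 µM final as positive control.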

A short description of test [6]: qHTS of pediatric cancer cell lines to identify multiple opportunities for drug repurposing: Primary screen for NB-EBc1 cells (AID 1347095). Put shortly: as §2
A short description of test [7]: qHTS of pediatric cancer cell lines to identify multiple opportunities for drug repurposing: Primary screen for U-2 OS cells (AID 1347096). Note: nearly all actives have a fitted effect of over 50% in size. Put shortly:
(§3)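 Cells (500-1,000/well) in growth media were settled 5 h at 37 degrees C, then given compounds for 48 h. Viability was read as CellTiter-Glo luminescence. Primary runs used MIPE at 11 points (0.78 nM-46 µM) and NPC at 8 points (0.59 nM-46 µM); follow-ups used 11 points.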

Test [8] in a line: qHTS of pediatric cancer cell lines to identify multiple opportunities for drug repurposing: Primary screen for Saos-2 cells (AID 1347097). Note: nearly all actives have a fitted effect of over 40% in size. In a few lines:
as §2

The nature of test [9]: qHTS of pediatric cancer cell lines to identify multiple opportunities for drug repurposing: Primary screen for SK-N-SH cells (AID 1347098).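 Note: DMSO served as neutral control and bortezomib at 2.3 µM as positive control; nearly all actives have a fitted effect of over 65% in size.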 In a few lines: (§4)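 Cells (500-1,000/well) rested 5 h, then received compounds for 48 h; metabolically active cells were measured by CellTiter-Glo luminescence. Final concentrations spanned up to 46 µM (MIPE, 11-point) or 0.59 nM-46 µM (NPC, 8-point) in primary screens, 11-point in follow-ups.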

The nature of test [10]: qHTS of pediatric cancer cell lines to identify multiple opportunities for drug repurposing: Primary screen for NB1643 cells (AID 1347099). Note: nearly all actives have a fitted effect of over 50% in size. Note: potency is the fitted concentration of half-maximal effect. Put shortly:
as §2

Test [11] can be described thus: qHTS of pediatric cancer cell lines to identify multiple opportunities for drug repurposing: Primary screen for LAN-5 cells (AID 1347100). Put shortly:
as §3

Test [12] can be described thus: qHTS of pediatric cancer cell lines to identify multiple opportunities for drug repurposing: Primary screen for BT-12 cells (AID 1347101). Note: nearly all actives have a fitted effect of over 25% in size. In a few lines:
as §4

The nature of test [13]: qHTS of pediatric cancer cell lines to identify multiple opportunities for drug repurposing: Primary screen for Rh18 cells (AID 1347102). Note: nearly all actives have a fitted effect of over 65% in size. Put shortly: as §3
Test [14] can be described thus: qHTS of pediatric cancer cell lines to identify multiple opportunities for drug repurposing: Primary screen for OHS-50 cells (AID 1347103). Note: nearly all actives have a fitted effect of over 40% in size. In a few lines: as §4
Test [15] can be described thus: qHTS of pediatric cancer cell lines to identify multiple opportunities for drug repurposing: Primary screen for RD cells (AID 1347104). Note: nearly all actives have a fitted effect of over 55% in size. Put shortly: as §2
Test [16] can be described thus: qHTS of pediatric cancer cell lines to identify multiple opportunities for drug repurposing: Primary screen for SJ-GBM2 cells (AID 1347091). Put shortly:
as §1

Test [17] is described as follows: qHTS of pediatric cancer cell lines to identify multiple opportunities for drug repurposing: Primary screen for A673 cells (AID 1347092). Note: nearly all actives have a fitted effect of over 45% in size. In a few lines:
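48 h compound exposure, A673, 500-1,000 cells/well, 37 degrees C/5% CO2. MIPE: 11-point, 0.78 nM-46 µM; NPC: 8-point, 0.59 nM-46 µM (final). Readout CellTiter-Glo luminescence after 15 min RT.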

Test [18] is described as follows: qHTS of pediatric cancer cell lines to identify multiple opportunities for drug repurposing: Primary screen for MG 63 (6-TG R) cells (AID 1347105). Note: nearly all actives have a fitted effect of over 50% in size. Put shortly: as §2

Molecules are shown by their SMILES. A number with no mark means an inactive call. Results filed as inconclusive are left out. Active and inactive are the calls of the source. Calls come from the whole dose curve; as a rule, active = well fitted curve in the direction sought with a large enough effect; inconclusive = small, poorly fitted or top-dose-only effect, or another doubt; inactive = no such curve, though single readings can be large; an effect the other way counts as inactive or inconclusive.

For the molecule `Nc1ccn([C@@H]2O[C@H](CO)[C@@H](O)C2O)c(=O)n1` (stereo partly specified), the molecule was called inactive in test [1]. The Potency result in test [2], in test [3], in [4], in test [5], in [6] and in [7] was “inactive” each time. The Potency result in [8], in [9], in [10], in [11], in test [12] and in test [13] was “inactive” in each case. Also, the Potency entry in [14] and in test [15] was “inactive” each time.

Take `O=C(OC1C[C@H]2CC[C@@H](C1)[N+]21CCCC1)C(O)(c1ccccc1)c1ccccc1` (stereo partly specified): the Potency result in test [2], in test [3], in [16], in [17], in test [5] and in test [6] was “inactive” each time. Moreover, the Potency result in test [7], in [8], in [11], in [12], in [13] and in test [15] was “inactive” each time. Further, the Potency entry in test [18] was “inactive”. Moreover, the Potency in test [4] is 14.8 µM (active); in test [10], 10.5 µM (active).

As to `c1ccc2[nH]c(-c3cscn3)nc2c1`, the Potency result in test [2], in test [3], in test [16], in test [17], in test [5] and in test [6] was “inactive” in each case. The Potency entry in test [7], in test [8], in [10], in [11], in test [12] and in test [13] was “inactive” in each case. Also, the Potency entry in [14] and in test [15] was “inactive” each time.

Regarding `CC(C)c1ccc2oc3nc(N)c(C(=O)O)cc3c(=O)c2c1`, the Potency entry in [2], in test [3], in test [16], in test [17], in test [4] and in test [5] was “inactive” throughout. Besides, the Potency result in test [7], in test [8], in test [10], in test [11], in [12] and in [13] was “inactive” in each case. In addition, the Potency entry in test [14] and in [15] was “inactive” each time.

As to `CNC[C@@H](O)[C@@H](O)[C@H](O)[C@H](O)CO`, the Potency entry in [2], in test [3], in [16], in [17], in test [5] and in test [6] was “inactive” throughout. Besides, the Potency entry in test [8], in test [9], in [10], in test [11], in test [12] and in test [13] was “inactive” throughout. Also, the Potency entry in test [15] and in [18] was “inactive” in each case. For the same molecule, in [4], the Potency was 23.5 µM (active).

As to `COC(=O)N[C@H](C(=O)N[C@@H](Cc1ccccc1)[C@@H](O)CN(Cc1ccc(-c2ccccn2)cc1)NC(=O)[C@@H](NC(=O)OC)C(C)(C)C)C(C)(C)C`, the Potency result in [2], in test [3], in [16], in test [17], in [4] and in test [5] was “inactive” throughout. Further, the Potency result in test [6], in [7], in test [8], in test [9], in [10] and in [11] was “inactive” throughout. Besides, the Potency entry in test [12], in test [13], in test [14] and in [15] was “inactive” each time.

For `N[C@@H](Cc1cc(I)c(Oc2cc(I)c(O)c(I)c2)c(I)c1)C(=O)O`, the Potency entry in test [2], in test [3], in test [16], in test [17], in test [4] and in [5] was “inactive” throughout. Moreover, the Potency entry in [6], in test [7], in test [8], in test [9], in test [10] and in test [11] was “inactive” in each case. The Potency result in test [12], in test [13], in test [14], in [15] and in test [18] was “inactive” each time.

(Values after PubChem BioAssay (NCATS).)
